{
  "source": "the supplement of paper PMC3414501",
  "note": "Structures can show the parent of a compound that is named as a salt. Values without a mark were called inactive. No stated cut-off is given here; in the data, active = 2 or more and inactive = the rest.",
  "data": [
    {"tested_on": "S. cerevisiae AD1-9 (efflux-pump deficient), vegetative growth in YPD", "assay": "growth sensitivity score (doubling time z-score vs DMSO controls); higher = slower growth, strongly negative scores also mark growth inhibition (complete suppression), active = hit call of the paper", "settings": "stock concentration (mM, diluted 1:100): 10.1", "procedure,_shortened": "(§1)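 Yeast (Saccharomyces cerevisiae BY4741 and AD1-9) was grown in rich medium in microtiter plates from a starting OD600 of 0.065, with optical density read every 15 min over 24 hours. The growth sensitivity score was the difference between compound and solvent-only means, divided by the solvent-only standard deviation. Every experiment had eight solvent-only wells.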", "values": [
      {"smiles": "C[C@]12CC[C@H](O)CC1=CC[C@@H]1[C@@H]2CC[C@@]2(C)[C@H]1CC[C@]2(C)O", "note": "[Methylandrostenediol]", "growth sensitivity score": "15.1 (active)"},
      {"smiles": "C[N+]1(CCC(C(N)=O)(c2ccccc2)c2ccccc2)CCCCC1", "note": "[Fenpiverinium bromide]", "growth sensitivity score": -1.25},
      {"smiles": "CC(NC(C)(C)C)C(=O)c1cccc(Cl)c1", "note": "(stereo not given) [Amfebutamone hydrochloride]", "growth sensitivity score": 0.01},
      {"smiles": "C[C@]12CCC(=O)C[C@@H]1CC[C@@H]1[C@@H]2CC[C@@]2(C)[C@H]1CC[C@]2(C)O", "note": "[Mestanolone]", "growth sensitivity score": "2.2 (active)"},
      {"smiles": "CCOC(=O)c1cncn1[C@H](C)c1ccccc1", "note": "[Etomidate]", "growth sensitivity score": "7.78 (active)"}
    ]},
    {"tested_on": "S. cerevisiae BY4741 (wild-type), vegetative growth in YPD", "assay": "growth sensitivity score (doubling time z-score vs DMSO controls); higher = slower growth, strongly negative scores also mark growth inhibition (complete suppression), active = hit call of the paper", "settings": "stock concentration (mM, diluted 1:100): 10", "procedure,_shortened": "as §1", "values": [
      {"smiles": "C[C@]12CC[C@H]3[C@@H](CCC4=CC(=O)CC[C@@]43C)[C@@H]1CC[C@@H]2O", "note": "[Testosterone]", "growth sensitivity score": "4.61 (active)"},
      {"smiles": "C#CCN(C)[C@H](C)Cc1ccccc1", "note": "[Selegiline]", "growth sensitivity score": 0.07},
      {"smiles": "N=C(NCc1ccc(Cl)cc1)SCCCc1c[nH]cn1", "note": "[Clobenpropit]", "growth sensitivity score": 0.09},
      {"smiles": "C=C1C[C@@H]2[C@H](CC[C@]3(C)C(=O)CC[C@@H]23)[C@@]2(C)C=CC(=O)C=C12", "note": "[Exemestane]", "growth sensitivity score": 0.77},
      {"smiles": "COc1cc(N)c(Cl)cc1C(=O)NC1CN2CCC1CC2", "note": "(stereo not given) [Zacopride]", "growth sensitivity score": -1.3},
      {"smiles": "CNC(=O)Oc1ccc2c(c1)[C@]1(C)CCN(C)[C@@H]1N2C", "note": "[Physostigmine]", "growth sensitivity score": -1.51},
      {"smiles": "Cc1nnc2n1-c1ccc(Cl)cc1C(c1ccccc1)=NC2", "note": "[Alprazolam]", "growth sensitivity score": 0.23},
      {"smiles": "CC(C)[C@]12O[C@H]1[C@@H]1O[C@]13[C@]1(O[C@H]1C[C@H]1C4=C(CC[C@@]13C)C(=O)OC4)[C@@H]2O", "note": "[Triptolide]", "growth sensitivity score": -0.92},
      {"smiles": "C[C@H]1CCC[C@H](O)CCCCCc2cc(O)cc(O)c2C(=O)O1", "note": "[Zeranol]", "growth sensitivity score": 1.77},
      {"smiles": "NC(=O)C[S+]([O-])C(c1ccccc1)c1ccccc1", "note": "(stereo not given) [Modafinil]", "growth sensitivity score": -1.13},
      {"smiles": "CN1C(=O)CN=C(c2ccccc2)c2cc([N+](=O)[O-])ccc21", "note": "[Nimetazepam]", "growth sensitivity score": -0.45},
      {"smiles": "COc1ccc(CCN)cc1OC", "note": "[Homoveratrylamine]", "growth sensitivity score": -1.07},
      {"smiles": "COc1cc2c(cc1OC)[C@@]13CCN4CC5=CCO[C@H]6CC(=O)N2[C@H]1[C@H]6[C@H]5C[C@H]43", "note": "[Brucine]", "growth sensitivity score": 0.41},
      {"smiles": "CCN(C(C)=O)c1cccc(-c2ccnc3c(C#N)cnn23)c1", "note": "[Zaleplon]", "growth sensitivity score": -0.43},
      {"smiles": "COC(=O)N1CCN(C(=O)Cc2ccc(Cl)c(Cl)c2)C(CN2CCCC2)C1", "note": "(stereo not given)", "growth sensitivity score": -1.35},
      {"smiles": "NC1=NC(=O)C(c2ccccc2)O1", "note": "(stereo not given) [Pemoline]", "growth sensitivity score": -1.83},
      {"smiles": "c1ccc(Cn2ccnc2)cc1", "note": "[1-Benzylimidazole]", "growth sensitivity score": -1.22},
      {"smiles": "CC[C@@H]1C=CC=CC[C@H](C)[C@@H](O)[C@@H](C)C(=O)[C@H](C)[C@@H](O)[C@H](C)C(=O)[C@H](C)[C@@H](O)[C@H](C)C=CC(=O)O[C@H]2[C@@H](C)[C@@H](CC1)O[C@@]1(CC[C@@H](C)[C@@H](C[C@H](C)O)O1)[C@@H]2C", "note": "[Oligomycin c]", "growth sensitivity score": 1.53},
      {"smiles": "COc1ccc2[nH]cc(CCN)c2c1", "note": "[5-Methoxytryptamine]", "growth sensitivity score": 0.09},
      {"smiles": "CC(C)CC(N(C)C)C1(c2ccc(Cl)cc2)CCC1", "note": "(stereo not given) [Sibutramine hydrochloride]", "growth sensitivity score": 1.85}
    ]},
    {"tested_on": "S. cerevisiae BY4741 (wild-type), vegetative growth in YPD", "assay": "growth sensitivity score (doubling time z-score vs DMSO controls); higher = slower growth, strongly negative scores also mark growth inhibition (complete suppression), active = hit call of the paper", "settings": "stock concentration (mM, diluted 1:100): 10.1", "procedure,_shortened": "as §1", "values": [
      {"smiles": "C[C@]12CC[C@H](O)CC1=CC[C@@H]1[C@@H]2CC[C@@]2(C)[C@H]1CC[C@]2(C)O", "note": "[Methylandrostenediol]", "growth sensitivity score": 0.35},
      {"smiles": "C[N+]1(CCC(C(N)=O)(c2ccccc2)c2ccccc2)CCCCC1", "note": "[Fenpiverinium bromide]", "growth sensitivity score": -1.06},
      {"smiles": "CC(NC(C)(C)C)C(=O)c1cccc(Cl)c1", "note": "(stereo not given) [Amfebutamone hydrochloride]", "growth sensitivity score": -0.7},
      {"smiles": "C[C@]12CCC(=O)C[C@@H]1CC[C@@H]1[C@@H]2CC[C@@]2(C)[C@H]1CC[C@]2(C)O", "note": "[Mestanolone]", "growth sensitivity score": -0.15},
      {"smiles": "CCOC(=O)c1cncn1[C@H](C)c1ccccc1", "note": "[Etomidate]", "growth sensitivity score": "2.21 (active)"}
    ]}
  ]
}
